A selection: hits, their analogues and other compounds. The true share with any hit is near 12%.
PLK1 PBD block = qHTS for Inhibitors of PLK1-PDB (polo-like kinase 1 - polo-box domain): Primary Screen; AID 720504, 2013; 2.8% of 360,000 active; Potency, µM, for the others: max response, negative = inhibition, most hits filed as inhibitors; Plk1 PBD binding of FITC phosphopeptide, fluorescence polarization; note: series mostly up to about 57 µM; nearly all actives have a fitted effect of over 65% in size
Target sequence (P53350 whole entry, looked up, the tested form may be a part): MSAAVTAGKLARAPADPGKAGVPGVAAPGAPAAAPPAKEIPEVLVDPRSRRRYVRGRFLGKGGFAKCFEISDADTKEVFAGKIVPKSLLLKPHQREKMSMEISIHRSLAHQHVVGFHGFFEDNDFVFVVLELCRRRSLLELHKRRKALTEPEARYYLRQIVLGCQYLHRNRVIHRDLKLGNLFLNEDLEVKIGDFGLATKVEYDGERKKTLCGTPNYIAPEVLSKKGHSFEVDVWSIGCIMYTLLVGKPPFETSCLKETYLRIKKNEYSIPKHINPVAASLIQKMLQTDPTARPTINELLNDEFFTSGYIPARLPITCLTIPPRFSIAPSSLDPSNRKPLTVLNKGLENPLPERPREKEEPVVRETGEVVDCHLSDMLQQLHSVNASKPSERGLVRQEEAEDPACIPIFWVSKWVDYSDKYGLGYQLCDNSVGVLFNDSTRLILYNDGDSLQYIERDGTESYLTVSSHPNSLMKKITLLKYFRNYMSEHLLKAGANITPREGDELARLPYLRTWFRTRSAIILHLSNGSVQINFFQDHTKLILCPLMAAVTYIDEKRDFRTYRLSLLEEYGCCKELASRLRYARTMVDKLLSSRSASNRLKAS
Sfp inh = qHTS Assay for Inhibitors of Bacillus subtilis Sfp phosphopantetheinyl transferase (PPTase); 4'-phosphopantetheinyl transferase ffp (Bacillus subtilis), Q9F4F7; Biochemical Sfp PPTase activity, qHTS; Potency, µM, without a hit: largest response in the series, negative = inhibition, usual class: inhibitors; 3.5% of 310,000 active;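 note: the enzyme is Sfp with the accession as filed and its product quenches rhodamine fluorescence; 0% = enzyme reaction without inhibitor and -100% = no enzyme wells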
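Sfp 15 nM + cpd, 15 min RT; start w/ rhodamine-CoA 5 uM, BHQ-2-YbbR 12.5 uM (final); 50 mM Hepes pH 7.6, 10 mM MgCl2, 0.01% NP-40, 0.01% BSA; read 525/598 nm at 0 and 30 min.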
Gal4-VP16 FLuc = VP16 counterscreen qHTS for inhibitors of ROR gamma transcriptional activity | Drosophila S2 Gal4-VP16 UAS-luciferase, luminescence, 20 h | Potency, µM (doses to about 53.6 µM), without a hit: at the top dose activity, negative = inhibition, usual class: inhibitors | 3.5% of 310,000 active | AID 2546, 2010;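 note: Gal4-VP16 expression switched on by copper sulfate through the metallothionein promoter; nearly all actives have a fitted effect of over 50% in size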
RORg inh = qHTS for inhibitors of ROR gamma transcriptional activity; AID 2551, 2010; Potency, µM (doses to about 53.6 µM), for inactives: at the top dose activity change, negative = inhibition, usual class: inhibitors; Drosophila S2 Gal4-RORgamma UAS-luciferase reporter, 20 h; 5.4% of 310,000 active; Nuclear receptor ROR-gamma (Mus musculus), P51450; note: nearly all actives have a fitted effect of over 60% in size
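Using a luciferase readout, inhibitors were identified by reduced reporter activity in Drosophila cells coexpressing a copper-inducible Gal4–ROR gamma fusion and UAS-driven Photinus luciferase, incubated 20 hr after 700 uM copper sulfate.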
ALDH1A1 inh = qHTS Assay for Inhibitors of Aldehyde Dehydrogenase 1 (ALDH1A1); Purified ALDH1A1, NADH fluorescence, propionaldehyde substrate; Potency, µM (doses to about 75.3 µM), inactives show at the top dose activity, negative = inhibition, hits mostly inhibitors; 7.3% of 220,000 active; AID 1030, 2008; active = well fitted inhibition curve with a large enough effect, not every such curve was filed as active; inconclusive = small, poorly fitted or top-dose-only effect, or another doubt; inactive = no such curve, though single readings can be large or run the other way;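 note: plate controls were no enzyme wells and a reference inhibitor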
The depositor's hits bear a star; ? = inconclusive; . = not tested or not shown; [ ] = another dose, or the depositor's remark. Unless noted, calls come from the whole dose curve; as a rule, active = well fitted curve in the direction sought with a large enough effect; inconclusive = small, poorly fitted or top-dose-only effect, or another doubt; inactive = no such curve, though single readings can be large; an effect the other way counts as inactive or inconclusive. Unless noted, % is set by controls: 0 for no effect and ±100 for the full control effect; potency is the fitted concentration of half-maximal effect.

SMILES	PLK1 PBD block	Sfp inh	Gal4-VP16 FLuc	RORg inh	ALDH1A1 inh
C/C(Cn1nnc([N+](=O)[O-])n1)=N\NC(=O)c1ccccc1	-6%	-4%	?	10µM*	-11%
Cn1c(SCC(=O)N2CCCc3ccccc32)nc2cccnc21	-6%	3%	-4%	-34%	-12%
CCOc1cc(/C=C2\N=C(C)OC2=O)cc(Cl)c1OCC(=O)OC	0%	.	.	.	.
COC(=O)c1ccc(C(NC(=O)OCc2ccccc2)/C(=C/[C@@H](C)C(=O)NCc2nc3ccccc3n2C)c2cccnc2)cc1 (stereo partly specified)	.	0%	10%	43%	2%
COC(=O)N1CCC2(CCN(C(=O)Nc3ccc(OC)cc3)CC2)CC1	.	21%	-5%	15%	-7%
Cn1c(-c2c(N)n(CCc3ccccc3)c3nc4ccccc4nc23)nc2ccccc21	-5%	-9%	13µM*	?	-11%
CC(=O)C(Cc1ccccc1)NC(=O)CCl (stereo unspecified)	4%	18%	-18%	0%	22µM*
C=CCN1C(=O)C2(NNc3ccccc3O2)c2ccccc21 (stereo unspecified)	12%	?	-7%	-13%	1.6µM*
Cc1ccc(/C=C/C(=O)Nc2cc(S(N)(=O)=O)ccc2O)cc1	21µM*	28µM*	-7%	?	?
CCCCCc1nnc(NC(=O)C2CCCO2)s1 (stereo unspecified)	?	2%	2%	-18%	?
CN(C(=O)CSc1nc2c(c(=O)[nH]1)CCCC2)C1CCCCC1	27µM*	2%	-6%	11%	0%
CCOC(=O)c1c(C)[nH]c(C(=O)CSc2ccccc2)c1C	-8%	-3%	?	?	-3%
CCCC1(CCC)NC(=O)N(CC(=O)Nc2ccc3c(c2)OCCO3)C1=O	-8%	.	.	.	.
COc1cccc(CN2CCN(C(=O)c3ccc(-c4ccccc4)cc3)CC2)c1OC	30µM*	-2%	2%	19%	?
CCCC[C@@H]1C[C@H]1[C@@H](NP(=O)(c1ccccc1)c1ccccc1)c1ccccc1OC	.	-19%	?	?	8%
C/C(=N\NC(=O)C(O)c1ccccc1)c1ccc(Cl)s1 (stereo unspecified)	0%	13%	-11%	1%	.
COc1ccc(N=Cc2[nH]c3ccccc3c2O)cc1	?	-99%	?	-24%	13µM*
COC(=O)/C=C1\SC(=Nc2ccc(OC)cc2)NC1=O	2%	12%	-9%	-17%	-4%
CC(=O)c1cn(CC(=O)Nc2cccc(C)c2C)c2ccccc12	-12%	45µM*	13µM*	?	6%
COc1ccc(Cc2n[nH]c(=S)n2Cc2ccccc2)cc1Cl	-21%	9%	-3%	-5%	6%
CCc1nc2ccc(C(=O)Nc3ccc(NC(C)=O)cc3)cn2c1N(CCC(C)C)CCN(C)C	7%	.	.	.	.
CC1=NN(c2ccccc2)C(=O)/C1=C/c1ccc[nH]1	-7%	7%	-2%	8%	-3%
O=C(N/C(=C/c1cccnc1)C(=O)N1CCCCCC1)c1cccc(Br)c1	-3%	14%	?	10µM*	.
Cc1sc2nc(COC(=O)c3ccc(O)cc3)[nH]c(=O)c2c1C	-5%	2%	4%	-18%	.
COc1cc(NC(=O)c2ccccc2)c(OC)cc1NC(=O)CN1CCN(c2ccccn2)CC1	-3%	-11%	-13%	27%	16µM*
SMILES	PLK1 PBD block	Sfp inh	Gal4-VP16 FLuc	RORg inh	ALDH1A1 inh
COc1ccc(/C=N/NC(=O)c2ccc(N)cc2)cc1Cn1cc([N+](=O)[O-])cn1	-1%	-3%	-4%	-3%	1%
O=C1NC[C@H](Cc2ccccc2)N(C[C@@H]2CCCN2C[C@H](Cc2ccccc2)N2C[C@H](Cc3ccccc3)N(CCc3ccccc3)C(=O)C2=O)C1=O	-18%	.	.	.	.
COC(=O)c1sc(-c2ccccc2)cc1NC(=O)C1CC1	-7%	45µM*	-4%	36%	-4%
OC[C@@H]1O[C@@H](O)[C@H](O)[C@H](O)[C@@H]1O	.	17%	-2%	23%	.
Cc1nn(Cc2ccccc2)c2c1C(c1cccnc1)C(C#N)=C(N)O2 (stereo unspecified)	?	-5%	-1%	-11%	7.9µM*
CCOC(=O)c1c(C)n(C)c2ccc(OC)c(NC(=O)CN3CCN(C(=O)c4ccco4)CC3)c12	-3%	7%	5%	-112%	7.9µM*
NCCC[C@@H](CC(=O)N[C@@H]1CCCC[C@H]1C(=O)N[C@H](CC(=O)N[C@@H](CCC(=O)O)CC(=O)O)Cc1ccccc1)NC(=O)C[C@H](Cc1c[nH]c2ccccc12)NC(=O)[C@@H]1CNCC[C@H]1N	.	-15%	-4%	-6%	-6%
COCCn1c(=O)c(-c2ccc(OC)cc2)nc2cnc(N3CCN(C)CC3)nc21	.	21%	-12%	-1%	?
CCOc1ccccc1C(=O)Nc1ccccc1-c1ccccc1	-13%	6%	-4%	21%	?
Cc1cccc(C)c1NC(=O)C(c1ccc(C#N)cc1)n1c(=O)c(-c2ccco2)nc2ccccc21 (stereo unspecified)	-13%	.	.	.	.
CC(=O)OCC1OC(Oc2cc(OC(C)=O)c3c(=O)cc(-c4ccc(OC(C)=O)c(OC(C)=O)c4)oc3c2)C(OC(C)=O)C(OC(C)=O)C1OC(C)=O (stereo unspecified)	.	7%	16µM*	25µM*	-2%
COc1ccc(S(=O)(=O)NCCc2ccco2)cc1OC	-1%	3%	-6%	0%	.
O=C(CCl)NCc1cc(-c2ccc(Cl)cc2)no1	-4%	19%	-7%	?	22µM*
c1ccc(CNc2ncnc3sccc23)cc1	-2%	16%	18µM*	-12%	.
Cc1nn(-c2ccccc2)c(N2CCCC2)c1/C=N/NC(=S)Nc1ccccc1F	4%	3%	0.35µM*	0.35µM*	?
COc1cccc(C2C([N+](=O)[O-])=C(N)Oc3cc(C)oc(=O)c32)c1 (stereo unspecified)	?	27%	4%	9%	.
Cn1cnnc1Sc1cc(N2CCN(S(=O)(=O)c3ccccc3)CC2)ccc1[N+](=O)[O-]	-18%	2%	?	43%	?
COc1ccc(-c2csc(NCCc3nc4cc(Cl)c(N5CCCCC5)cc4n3CCOCCO)n2)cc1	2%	.	.	.	.
CCCCCCCc1ccc(C2NC(=S)NC3=C2C(=O)c2ccccc23)cc1 (stereo unspecified)	21µM*	14%	?	5.6µM*	.
COC(=O)c1sc(NC(=S)NC(=O)c2cccc(C)c2)nc1C	0%	21%	?	4µM*	3%
CC(C)COC(=O)C(C#N)c1nc2ccccc2nc1N1CCN(Cc2ccccc2)CC1 (stereo unspecified)	-5%	-8%	0%	34%	13µM*
C(=C\c1ccco1)/c1nc2ccccc2[nH]1	-8%	40µM*	-11%	-2%	?
c1ccc2oc(C3=NNC(=NC4CC4)SC3)cc2c1	?	-40%	11µM*	3.5µM*	28µM*

Screening data: PubChem, National Center for Advancing Translational Sciences (NCATS)
